Unmarked numbers belong to inactive results. Results filed as inconclusive are left out. Entries that show only a call come without a potency. Calls of active or inactive are those of the source. Unless noted, calls come from the whole dose curve.
Legend:
[1] = Nuclear factor erythroid 2-related factor 2/antioxidant responsive element (Nrf2/ARE) small molecule agonists: qHTS cell viability counter screen in human keratinocytes (AID 1919968; active = well fitted curve in the direction sought with a large enough effect in the repeat runs; an effect the other way counts as inactive or inconclusive; note: nearly all actives have a fitted effect of over 55% in size)
Procedure, shortened: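 Viability counter-screen: KeratinoSens reporter cells, DMSO-delivered compounds, 23 h at 37 C, CellTiter-Fluor fluorescence.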

[2] = Nuclear factor erythroid 2-related factor 2/antioxidant responsive element (Nrf2/ARE) small molecule agonists: luciferase reporter gene qHTS assay in human keratinocytes (AID 1919969); note: nearly all actives have a fitted effect of over 35% in size; note: potency is the fitted concentration of half-maximal effect
[3] = target: Gonadotropin-releasing hormone receptor (Homo sapiens) (UniProt P30968); assay: Human gonadotropin-releasing hormone receptor (GnRHR) small molecule agonists, calcium flux assay in GnRHR-HEK293 cells (AID 1920063); note: nearly all actives have a fitted effect of over 35% in size
Procedure, shortened: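 Tox21-format agonist screen using human GnRHR-expressing HEK293 cells and a fluorescent calcium dye; kinetic 3-min fluorescence reading after compound addition, 15-point concentration series run in triplicate.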

[4] = target: KiSS-1 receptor (Homo sapiens) (UniProt Q969F8); assay: Human kisspeptin (KISS1R) small molecule agonists, calcium flux assay in KISS1R-HEK293 cells (AID 1920064; active = well fitted curve in the direction sought with a large enough effect in the repeat runs; an effect the other way counts as inactive or inconclusive)
Procedure, shortened: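 Intracellular calcium mobilization in KISS1R-HEK293 cells was recorded by fluorescence (Ex/Em 480/540) for 3 min following compound addition to cells pre-loaded 1 h with calcium dye.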

[5] = p53 small molecule agonists, cell-based qHTS assay with human liver microsomes: qHTS cell viability counter screen (AID 1963579); note: nearly all actives have a fitted effect of over 45% in size
Procedure, shortened: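 Cells carrying the p53 response-element beta-lactamase reporter are treated for 16 h at 37 C with test compounds in the presence of human liver microsomes and NADPH (both 0.5 mg/mL final); ATP-based CellTiter-Glo luminescence then reports viability.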

[6] = p53 small molecule agonists, cell-based qHTS assay with rat liver microsomes: qHTS cell viability counter screen (AID 1963580); note: nearly all actives have a fitted effect of over 45% in size
Procedure, shortened: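 Intracellular ATP, by CellTiter-Glo luminescence, defines viability. HCT-116 p53RE-bla cells, 4,000 per well, were compound-treated in the presence of rat liver microsomes and NADPH for 16 h at 37 C.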

[7] = p53 small molecule agonists, cell-based qHTS assay: qHTS cell viability counter screen (AID 1963581); note: nearly all actives have a fitted effect of over 45% in size
Procedure, shortened: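 Compounds are pinned onto HCT-116 p53RE-bla cells and left 16 h at 37 C. Following the reporter FRET read, ATP is quantified by CellTiter-Glo luminescence after 30 min at room temperature.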

[8] = cAMP Responsive Elements (CRE) small molecule agonists, cell-based qHTS assay (AID 1963590)
Procedure, shortened: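 FRET-based beta-lactamase readout (LiveBLAzer B/G, 2 h RT) quantified CRE activation in HEK 293T CRE-bla cells after 3 h treatment with DMSO-dissolved compounds.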

[9] = cAMP Responsive Elements (CRE) small molecule antagonists, cell-based qHTS assay (AID 1963591; active = well fitted inhibition curve with a large enough effect in the signal ratio in the repeat runs, not every such curve was filed as active; the % refers to the signal ratio)
Procedure, shortened: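 qHTS in CRE-bla HEK 293T cells: compound in DMSO, then 0.25 uM NKH477 (final), 3 h at 37 °C/5% CO2; beta-lactamase FRET read-out after 2 h substrate incubation.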

[10] = target: Beta-2 adrenergic receptor (Homo sapiens) (UniProt P07550); assay: Adrenergic beta2 receptor (ADRB2) small molecule antagonists, cell-based qHTS assay (AID 1963592); note: series mostly up to about 92 µM; nearly all actives have a fitted effect of over 50% in size
Procedure, shortened: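 Cells (CHO, stable ADRB2 overexpression) incubated 18-20hr at 37C; compounds added from DMSO; agonist mix (1nM isoproterenol, 100uM IBMX, 25uM Ro-20-1724) added; 0.5hr RT; d2-cAMP and anti-cAMP-cryptate added; 1hr RT; 665/615 nm read.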

[11] = target: Beta-2 adrenergic receptor (Homo sapiens) (UniProt P07550); assay: Adrenergic beta2 receptor (ADRB2) small molecule agonists, cell-based qHTS assay (AID 1963593);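 note: CHO cells stably overexpressing human ADRB2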
Procedure, shortened: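 CHO cells stably over-expressing ADRB2 were plated overnight at 37C, then dosed with compounds plus a stimulation mix containing 100uM IBMX and 25uM Ro-20-1724 for 0.5hr at room temperature. cAMP was measured by HTRF competition, 1hr.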

[12] = target: D(2) dopamine receptor (Homo sapiens) (UniProt P14416); assay: Dopamine D2 receptor (DRD2) small molecule agonists, cell-based qHTS assay (AID 1963594); note: nearly all actives have a fitted effect of over 35% in size
Procedure, shortened: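 cAMP accumulation in DRD2-HEK293 cells measured by HTRF after 1 h detection; compounds added 10 min before NKH477 (200nM […]) forskolin-analogue stimulation, 30 min at room temperature, with Ro20-1724 present at 0.1 mM final.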

[13] = target: D(2) dopamine receptor (Homo sapiens) (UniProt P14416); assay: Dopamine D2 receptor (DRD2) small molecule antagonists, cell-based qHTS assay (AID 1963595; active = well fitted inhibition curve with a large enough effect in the signal ratio in the repeat runs, with a control signal flat; the % refers to the signal ratio)
Procedure, shortened: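 DRD2-HEK293; 0.1 mM Ro20-1724; cpd 10 min RT; NKH477 200 nM + quinpirole 12 nM, 30 min RT; HTRF cAMP (cAMP-d2/anti-cAMP cryptate), 665/620 nm ratio after 1 h.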

[14] = target: 5-hydroxytryptamine receptor 2A (Homo sapiens) (UniProt P28223); assay: 5-hydroxytryptamine receptor 2A (HTR2A) small molecule antagonists, cell-based qHTS assay (AID 1963586); note: nearly all actives have a fitted effect of over 45% in size
Procedure, shortened: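 Antagonist-mode intracellular calcium assay: DOI (4 nM) added after 5 min compound pre-incubation at room temperature to dye-loaded HTR2A-CHO cells. Fluorescence followed for 3 min, sampled every second.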

[15] = target: 5-hydroxytryptamine receptor 2A (Homo sapiens) (UniProt P28223); assay: 5-hydroxytryptamine receptor 2A (HTR2A) small molecule agonists, cell-based qHTS assay (AID 1963587); note: nearly all actives have a fitted effect of over 30% in size
Procedure, shortened: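 Kinetic calcium-flux fluorescence (2 min, 1 sec intervals) after compound addition in agonist mode. HTR2A-CHO cells were cultured 18 h, then dye-loaded 1 h at 37 C.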

[16] = target: Muscarinic acetylcholine receptor M1 (Homo sapiens) (UniProt P11229); assay: Cholinergic receptor muscarinic 1 (CHRM1) small molecule antagonists, cell-based qHTS assay (AID 1963588); note: nearly all actives have a fitted effect of over 40% in size
Procedure, shortened: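 CHRM1-CHO calcium-flux assay, antagonist mode. Cells were seeded 18 h, dye-loaded 1 h at 37 C and given compound for 5 min at RT, then acetylcholine was added at 50nM. FDSS fluorescence was read 3 min; 15 concentrations, three runs.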

[17] = target: Muscarinic acetylcholine receptor M1 (Homo sapiens) (UniProt P11229); assay: Cholinergic receptor muscarinic 1 (CHRM1) small molecule agonists, cell-based qHTS assay (AID 1963589); note: nearly all actives have a fitted effect of over 35% in size
Procedure, shortened: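 Stable CHRM1-CHO cells (human receptor) were incubated 18 h, dye-loaded for 1 h at 37 C and exposed to test compounds for agonist activity, with calcium-dependent fluorescence followed kinetically.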

[18] = p53 small molecule agonists, cell-based qHTS assay (AID 1963582; active = well fitted activation curve with a large enough effect in the signal ratio in the repeat runs, not every such curve was filed as active; the % refers to the signal ratio)
Procedure, shortened: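 Agonist activity was scored from beta-lactamase FRET fluorescence in p53RE-bla cells treated 16 h at 37 C with compounds in DMSO, substrate incubation being 2 h at room temperature.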

[19] = p53 small molecule agonists, cell-based qHTS assay with rat liver microsomes (AID 1963578)
Procedure, shortened: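 Read-out is beta-lactamase reporter fluorescence (LiveBLAzer, 2 h, room temperature, dark) in p53RE-bla cells treated 16 h at 37 C with compound, rat liver microsomes and NADPH, both 0.5 mg/mL final.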

Sequence of Muscarinic acetylcholine receptor M1 (Homo sapiens) (P11229 whole entry, looked up): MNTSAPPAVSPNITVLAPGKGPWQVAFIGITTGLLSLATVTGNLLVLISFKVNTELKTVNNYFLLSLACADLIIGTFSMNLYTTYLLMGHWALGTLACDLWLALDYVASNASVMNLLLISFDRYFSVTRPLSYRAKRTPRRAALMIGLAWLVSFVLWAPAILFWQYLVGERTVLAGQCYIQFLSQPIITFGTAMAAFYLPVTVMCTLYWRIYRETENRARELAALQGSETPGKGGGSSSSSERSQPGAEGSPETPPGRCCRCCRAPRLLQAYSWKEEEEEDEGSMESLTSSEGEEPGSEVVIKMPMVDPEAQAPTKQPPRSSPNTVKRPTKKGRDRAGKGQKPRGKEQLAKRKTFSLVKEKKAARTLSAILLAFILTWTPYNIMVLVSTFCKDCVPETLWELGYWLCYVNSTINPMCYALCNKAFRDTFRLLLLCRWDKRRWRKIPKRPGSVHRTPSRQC
Sequence of Gonadotropin-releasing hormone receptor (Homo sapiens) (P30968 whole entry, looked up): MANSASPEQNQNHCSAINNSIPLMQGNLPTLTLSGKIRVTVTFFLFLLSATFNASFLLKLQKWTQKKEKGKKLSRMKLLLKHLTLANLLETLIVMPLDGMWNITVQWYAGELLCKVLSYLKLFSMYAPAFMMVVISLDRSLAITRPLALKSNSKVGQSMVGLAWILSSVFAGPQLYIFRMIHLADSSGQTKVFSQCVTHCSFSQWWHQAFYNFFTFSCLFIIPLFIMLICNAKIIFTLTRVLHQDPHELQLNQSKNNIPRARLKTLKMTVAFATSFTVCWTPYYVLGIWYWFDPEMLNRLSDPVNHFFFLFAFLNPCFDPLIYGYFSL
Sequence of D(2) dopamine receptor (Homo sapiens) (P14416 whole entry, looked up): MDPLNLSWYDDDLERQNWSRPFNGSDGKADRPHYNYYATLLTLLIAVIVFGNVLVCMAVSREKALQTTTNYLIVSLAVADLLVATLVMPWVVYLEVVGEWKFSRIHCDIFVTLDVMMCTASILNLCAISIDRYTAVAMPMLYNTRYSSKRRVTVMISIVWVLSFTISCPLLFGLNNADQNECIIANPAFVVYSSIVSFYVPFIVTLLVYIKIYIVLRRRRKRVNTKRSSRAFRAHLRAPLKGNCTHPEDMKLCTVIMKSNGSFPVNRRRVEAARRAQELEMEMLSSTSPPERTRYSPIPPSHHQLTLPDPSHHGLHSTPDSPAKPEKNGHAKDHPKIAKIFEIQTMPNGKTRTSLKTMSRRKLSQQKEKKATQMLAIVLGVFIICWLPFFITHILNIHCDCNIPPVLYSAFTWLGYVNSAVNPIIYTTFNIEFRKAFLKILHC
Sequence of 5-hydroxytryptamine receptor 2A (Homo sapiens) (P28223 whole entry, looked up): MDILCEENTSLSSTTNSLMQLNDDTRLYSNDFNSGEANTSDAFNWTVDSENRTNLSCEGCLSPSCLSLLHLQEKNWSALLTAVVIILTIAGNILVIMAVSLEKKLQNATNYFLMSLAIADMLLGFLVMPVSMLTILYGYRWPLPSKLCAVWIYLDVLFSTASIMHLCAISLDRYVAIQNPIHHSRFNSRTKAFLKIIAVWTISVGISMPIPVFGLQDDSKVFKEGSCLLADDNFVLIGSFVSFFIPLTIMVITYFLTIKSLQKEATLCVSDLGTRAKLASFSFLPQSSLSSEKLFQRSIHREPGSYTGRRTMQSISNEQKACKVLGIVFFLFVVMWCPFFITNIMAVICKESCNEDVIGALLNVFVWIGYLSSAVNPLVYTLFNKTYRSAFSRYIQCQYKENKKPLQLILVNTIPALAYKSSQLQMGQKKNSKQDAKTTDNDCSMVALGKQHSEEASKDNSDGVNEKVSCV
Sequence of KiSS-1 receptor (Homo sapiens) (Q969F8 whole entry, looked up): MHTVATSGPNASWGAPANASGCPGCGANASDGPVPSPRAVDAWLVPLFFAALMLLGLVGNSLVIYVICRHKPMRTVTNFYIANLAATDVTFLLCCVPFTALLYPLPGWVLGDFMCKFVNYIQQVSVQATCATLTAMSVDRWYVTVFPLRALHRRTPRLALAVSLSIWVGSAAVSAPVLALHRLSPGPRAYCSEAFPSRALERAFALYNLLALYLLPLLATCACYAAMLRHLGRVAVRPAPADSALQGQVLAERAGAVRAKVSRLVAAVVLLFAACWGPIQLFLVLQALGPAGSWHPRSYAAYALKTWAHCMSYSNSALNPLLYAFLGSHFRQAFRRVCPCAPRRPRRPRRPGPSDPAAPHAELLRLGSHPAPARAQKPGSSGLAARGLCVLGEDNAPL
Sequence of Beta-2 adrenergic receptor (Homo sapiens) (P07550 whole entry, looked up): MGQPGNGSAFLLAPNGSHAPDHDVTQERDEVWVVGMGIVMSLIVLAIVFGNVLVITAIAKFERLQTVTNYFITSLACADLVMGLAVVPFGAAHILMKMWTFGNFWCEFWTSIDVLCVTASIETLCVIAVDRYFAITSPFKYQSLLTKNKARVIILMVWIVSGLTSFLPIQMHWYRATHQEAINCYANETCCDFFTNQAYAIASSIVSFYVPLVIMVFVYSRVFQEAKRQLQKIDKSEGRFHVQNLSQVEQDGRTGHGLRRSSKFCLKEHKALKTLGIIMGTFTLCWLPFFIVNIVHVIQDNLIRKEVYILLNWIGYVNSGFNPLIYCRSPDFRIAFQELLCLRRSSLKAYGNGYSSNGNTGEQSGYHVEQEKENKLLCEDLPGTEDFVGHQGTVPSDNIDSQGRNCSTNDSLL

Row | SMILES | Potency [1] | Potency [2] | Potency [3] | Potency [4] | Potency [5] | Potency [6] | Potency [7] | Potency [8] | Potency [9] | Potency [10] | Potency [11] | Potency [12] | Potency [13] | Potency [14] | Potency [15] | Potency [16] | Potency [17] | Potency [18] | Potency [19]
1 | CC(=O)OCC(CCn1cnc2cnc(N)nc21)COC(C)=O | inactive | inactive | inactive | inactive | inactive | inactive | inactive | inactive | inactive | inactive | inactive | inactive | inactive | – | – | – | – | – | –
2 | COCc1nnc(-c2ccc[n+]([O-])c2)n1-c1c(Cl)c(Cl)cc2[nH]c(=O)c(=O)[nH]c12 | inactive | inactive | inactive | inactive | inactive | inactive | inactive | inactive | inactive | inactive | – | inactive | inactive | inactive | inactive | inactive | inactive | – | –
3 | C=C1c2cccc(O)c2C(O)=C2C(=O)[C@]3(O)C(O)=C(C(N)=O)C(=O)[C@@H](N(C)C)[C@@H]3[C@@H](O)[C@H]12 | inactive | inactive | inactive | inactive | inactive | inactive | inactive | inactive | inactive | inactive | – | inactive | – | inactive | inactive | – | inactive | inactive | –
4 | CCN(CCCc1ccccc1)CCCc1ccccc1 | inactive | inactive | inactive | inactive | – | inactive | – | – | – | inactive | – | – | – | – | inactive | – | inactive | inactive | inactive
5 | CN(C(=O)CN(CCO)CC(=O)N(C)C(C)(C)Cc1ccccc1)C(C)(C)Cc1ccccc1 | inactive | inactive | inactive | inactive | inactive | inactive | inactive | – | inactive | inactive | – | inactive | inactive | inactive | inactive | inactive | inactive | – | –
6 | COP(=O)(O)OP(=O)(O)OC | inactive | 24.3 µM (active) | inactive | inactive | – | inactive | inactive | inactive | inactive | – | – | – | inactive | inactive | inactive | inactive | inactive | – | –
7 | CCCCCCCCCCC[C@@H](C[C@@H]1OC(=O)[C@H]1CCCCCC)OC(=O)[C@H](CC(C)C)NC=O | inactive | inactive | inactive | inactive | inactive | – | inactive | inactive | inactive | – | – | inactive | – | inactive | inactive | inactive | inactive | inactive | inactive
8 | CC(C)COC(=O)COc1ccc(Cl)cc1Cl | inactive | inactive | inactive | inactive | inactive | inactive | inactive | – | – | inactive | – | inactive | inactive | inactive | inactive | inactive | inactive | – | –

— PubChem BioAssay (Tox21)
